# In the supplement of paper PMC12632987:
# Over roughly 2,300 sequences, “median log2 fold change of GCK-ALFA target abundance (FLAG IP / Myc IP barcode read proportion)” has its median near 0.095; the lowest 2% begin near -0.47. The sample as a whole holds a higher share of the lowest values than the screen did.
# B1: LC3A_28_979 (protein)
# chain: SALEKELAAKIAEAKKAAAAGEPAVITIKVSGDTNEEQLAKIIETLEEIAEILKDVKGSAIIIDIDRGVDPKHKQKLIDKGEEIEKKYPNVTVIFALEEE
# B2: LC3A_36_1337 (protein)
# chain: MVVIVLSAASEEVRAAEEAHYRAKGATVFAVAVEDLDEATKEEILAVVKAAGPDADIIIVAVAETEEGLAKVLKKASELADYIEEETGRTVIIEVDLVEK
# B3: LC3A_141_370 (protein)
# chain: KTVTFTKTFTNSSLDEVIAGMEELEKEVLAAHEKLGGGKVKVTVTVTIKNSKTGETKVIKEEFEADKETLEMIMEGVLIEAASARLTENANITVTVTLEA
# B4: LC3A_28_1047 (protein)
# chain: SELEENAEKAIAEARKQLEQGEEAVVTLKVPDMPTEEAVRIFRETLERLIALSKEYGGKKISVVVDFDGDQETFDAIVDIAEEAEKADPNLTVIVALSEE
# B5: LC3A_28_815 (protein)
# chain: MTAEEIIKQIREQAEKGKQSDEMVLIEVKISGTITEEEAKEIMEVIREESAELAKDRPVAVLIDLEAPISQEVIDLIADMAEEIEKELPNVSVIIALPEE
# B6: LC3A_free_8_2554 (protein)
# chain: ISEEQKAKISEVLDKAEEEIVKKAKEMGVSEEEINELEALMGFLLQDVLDALEEGPEAALKAFEEESKLIVEYAKELGEELAKEVKKVLEEAKKEIEKIL
# B7: LC3A_28_1007 (protein)
# chain: MSLIEKTKEEIKKALEQAEKGEDAFLEIEIPSTATKEEVEEVLKLIEEAAKEVSKLEGVKLYVVIDDSGSPEIHDLVVDRADEIEEKYPNVSVIIAYDDK
# B8: LC3A_free_46_2383 (protein)
# chain: YKAEIDIDFGAMDKETAEKIAEEIKKAAEEISKKYGVKVEVEVEIIEDEDGNYYLRVKITIEGEDKEKVEEAVNELIEKIDEIAEKANVSYIISVEFIDE
# Target: MAP1LC3A, Q9H492
# Experiment: median log2 fold change of GCK-ALFA target abundance (FLAG IP / Myc IP barcode read proportion) (log2 ratio); each designed protein is fused to an ALFA-tag nanobody in HEK293 cells to bring the named protein to FLAG-tagged glucokinase (GCK); Myc marks an untargeted standard; higher = target protein stabilised (more abundant)
# Conditions: target protein: 3xFLAG-MCP-GCK-ALFA reporter; HEK293 landing pad (RPLP)
# How it was run: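 Binders fused to an ALFA nanobody were recombined as a library into HEK293 landing-pad cells, which were induced with 2 μg mL^−1 doxycycline and then transfected to express a FLAG-tagged target and a Myc-tagged standard. After 48 h, circular RNA barcodes recovered by anti-FLAG and anti-Myc immunoprecipitation of lysates were reverse transcribed, amplified and sequenced. Each binder's target abundance is the median log2 ratio of FLAG to Myc barcode read proportions, from barcodes present at ≥10^−7 in both replicates, binders carrying ≥3 barcodes per replicate, a 10^−6 pseudocount and pooled replicates.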
row,Binder,median log2 fold change
1,B1,-0.00812
2,B2,0.15
3,B3,-0.474
4,B4,-0.153
5,B5,-0.179
6,B6,-0.0712
7,B7,-0.353
8,B8,0.115
